Here are results for 67 compounds from PubChem BioAssay AID624138 (Broad Institute, 2012).

The whole screen tested about 17,000 compounds, of which about 35 (0.2%) were called active. This is one part of a sample in which actives are shown more often than they occur.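 The calls were made as follows: active = compounds whose four printed spots each show fluorescence over background unusually high for their array block, chance value under 7%; inactive = the rest.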

Sequence of Signal transducer and activator of transcription 3 (Homo sapiens) (P40763 whole entry, looked up): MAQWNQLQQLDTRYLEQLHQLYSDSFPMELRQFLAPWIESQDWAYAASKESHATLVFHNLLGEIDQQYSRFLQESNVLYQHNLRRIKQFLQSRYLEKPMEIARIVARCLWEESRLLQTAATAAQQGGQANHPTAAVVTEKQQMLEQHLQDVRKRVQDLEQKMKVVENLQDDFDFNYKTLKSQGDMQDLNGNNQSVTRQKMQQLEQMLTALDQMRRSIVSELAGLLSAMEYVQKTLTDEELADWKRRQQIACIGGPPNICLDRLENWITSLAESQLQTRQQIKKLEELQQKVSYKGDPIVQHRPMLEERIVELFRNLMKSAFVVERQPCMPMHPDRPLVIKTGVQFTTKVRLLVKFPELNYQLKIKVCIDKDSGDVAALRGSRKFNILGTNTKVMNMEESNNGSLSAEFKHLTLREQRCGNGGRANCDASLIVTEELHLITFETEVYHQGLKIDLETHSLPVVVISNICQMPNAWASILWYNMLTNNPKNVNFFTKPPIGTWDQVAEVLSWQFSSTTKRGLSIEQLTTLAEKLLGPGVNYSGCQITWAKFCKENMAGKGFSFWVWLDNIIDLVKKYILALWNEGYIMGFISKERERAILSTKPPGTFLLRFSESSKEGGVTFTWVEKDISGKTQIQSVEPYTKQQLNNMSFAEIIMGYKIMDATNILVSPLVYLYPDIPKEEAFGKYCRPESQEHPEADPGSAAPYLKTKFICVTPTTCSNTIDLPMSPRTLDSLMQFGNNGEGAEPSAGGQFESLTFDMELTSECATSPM

This assay concerns the target Signal transducer and activator of transcription 3 (Homo sapiens) (UniProt P40763). Nature of the assay: STAT3 binders, primary screen, biochemical, small molecule microarray, single point, set 2 (AID 624138). As to conditions: His-STAT3 binding, anti-His fluorescence.
`C[C@H](CO)N1C[C@H](C)[C@@H](CN(C)S(=O)(=O)c2ccc(Cl)cc2)Oc2ccc(NS(=O)(=O)c3cccs3)cc2CC1=O`: the compound was called inactive. As for `COc1ccc(CCNc2nc(C)cc(C)n2)cc1OC`, the entry is “inactive”. As for `CCn1c(SCC(=O)O)nnc1-c1ccc(OC)cc1`, the entry is “inactive”. Under `O=[N+]([O-])c1ccc(NCCNS(=O)(=O)c2ccc(Br)cc2)c(C(F)(F)F)c1` stands “inactive”. As for `C[C@H](CO)N1C[C@H](C)[C@H](CN(C)C(=O)CCC(F)(F)F)OCCCC[C@H](C)Oc2ccc(NS(C)(=O)=O)cc2C1=O`, the compound was called active. Under `C[C@H](CO)N1C[C@H](C)[C@@H](CN(C)S(=O)(=O)c2cccs2)Oc2ccc(NC(=O)Nc3cccc4ccccc34)cc2CC1=O` stands “inactive”; under `O=C(CCc1nc(-c2ccccc2Cl)no1)Nc1ccc(Cl)c(Cl)c1`, “inactive”; under `COc1c(Br)cc2c(cc(C)n2-c2ccccc2)c1OCC(O)CNC(C)C` (configuration not stated), “inactive”. `CC1(C)CC[C@]2(C(=O)O[C@@H]3O[C@H](CO)[C@@H](O)[C@H](O)[C@H]3O)CC[C@]3(C)C(=CCC4[C@@]5(C)CC[C@H](O[C@@H]6O[C@H](C(=O)O)[C@@H](O[C@@H]7OC[C@H](O)[C@H](O)[C@H]7O)[C@H](O)[C@H]6O)C(C)(C)C5CC[C@]43C)C2C1` (some centres not stated): the compound was called inactive.

In the case of `COC(=O)C(C)N(C(=O)c1ccccc1[N+](=O)[O-])c1c(C)cccc1C` (configuration not stated), the compound was called inactive. As for `CNC[C@@H]1Oc2c(NC(=O)Nc3ccccc3)cccc2C(=O)N([C@@H](C)CO)C[C@@H]1C`, the entry is “inactive”.

Regarding `O=c1c(-c2ccc(O[C@@H]3O[C@H](CO)[C@@H](O)[C@H](O)[C@H]3O)cc2)coc2c([C@@H]3O[C@H](CO)[C@@H](O)[C@H](O)[C@H]3O)c(O)cc(O)c12`, the compound was called inactive. Under `C[C@@H]1CCCCO[C@@H](CN(C)Cc2ccncc2)[C@@H](C)CN([C@@H](C)CO)C(=O)c2cc(NC(=O)Nc3ccc(F)cc3)ccc2O1` stands “inactive”; under `C[C@@H]1CCCCO[C@@H](CN(C)Cc2ccccc2)[C@H](C)CN([C@H](C)CO)C(=O)c2cc(NS(=O)(=O)c3cccs3)ccc2O1`, “inactive”; under `C[C@@H]1CN([C@H](C)CO)C(=O)c2cc(NC(=O)Nc3ccccc3)ccc2O[C@@H](C)CCCCO[C@@H]1CN(C)S(=O)(=O)c1ccc(F)cc1`, “inactive”. In the case of `COc1cccc(-c2cc(C(F)(F)F)n3nc(C(=O)NCc4ccccn4)cc3n2)c1`, the outcome was inactive. Take `C[C@H]1CN([C@@H](C)CO)C(=O)Cc2cc(NC(=O)Nc3ccc4c(c3)OCO4)ccc2O[C@H]1CN(C)CC1CC1`: the compound was called inactive. For the compound `C[C@H]1CCCCO[C@@H](CN(C)C(=O)c2ccccc2)[C@@H](C)CN([C@@H](C)CO)C(=O)c2cc(NS(=O)(=O)c3cccs3)ccc2O1`, the result was inactive.

For the compound `CCOC(=O)c1c(CN2CCOCC2)nc2c3ccccc3ccn12`, the call was inactive. Under `C[C@H](CO)N1C[C@H](C)[C@@H](CN(C)S(=O)(=O)c2cn(C)cn2)Oc2ccc(NS(=O)(=O)c3cn(C)cn3)cc2C1=O` stands “inactive”; under `C[C@@H]1CN([C@H](C)CO)C(=O)CCCn2cc(nn2)CO[C@@H]1CN(C)C(=O)Nc1ccc2c(c1)OCO2`, “inactive”; under `Cc1noc(C)c1NC(=O)Nc1ccc2c(c1)C(=O)N([C@@H](C)CO)C[C@H](C)[C@@H](CN(C)C(=O)C1CCCCC1)OCCCC[C@@H](C)O2`, “inactive”. As for `C[C@@H]1CN([C@@H](C)CO)C(=O)c2cc(NS(C)(=O)=O)ccc2O[C@@H]1CN(C)C(=O)Nc1ccc(F)cc1`, the entry is “inactive”.

For the compound `C[C@H]1CCCCO[C@@H](CN(C)Cc2ccccc2)[C@@H](C)CN([C@@H](C)CO)C(=O)c2cc(NC(=O)CCCN(C)C)ccc2O1`, the compound was classed as inactive. Take `COc1cc(O)cc(C)c1C(=O)OC1C(CO)OC(n2ccc(=O)[nH]c2=O)C1OC(C)=O` (configuration not stated): the outcome was inactive. As for `C[C@@H]1CN([C@@H](C)CO)C(=O)Cc2cc(NS(C)(=O)=O)ccc2O[C@@H]1CN(C)Cc1ccc2c(c1)OCO2`, the entry is “inactive”; as for `C[C@@H]1CN([C@H](C)CO)C(=O)Cc2cc(NC(=O)NC3CCCCC3)ccc2O[C@H]1CN(C)S(=O)(=O)c1ccc(Cl)cc1`, “inactive”; as for `Cc1noc(C)c1NC(=O)Nc1ccc2c(c1)C(=O)N([C@@H](C)CO)C[C@H](C)[C@H](CN(C)Cc1ccc(C(=O)O)cc1)OCCCC[C@@H](C)O2`, “inactive”.

As for `C[C@H](CO)N1C[C@H](C)[C@H](CN(C)Cc2ccncc2)Oc2ccc(N(C)C)cc2C1=O`, the result was inactive. As for `C[C@H]1CN([C@@H](C)CO)C(=O)c2cc(NC(=O)Cn3cnnn3)ccc2O[C@@H]1CN(C)CC1CCCCC1`, the result was inactive. As for `C[C@H]1CN([C@@H](C)CO)C(=O)Cc2cc(NC(=O)Nc3ccccc3)ccc2O[C@H]1CN(C)Cc1ccncc1`, the entry is “inactive”; as for `Cc1cc(O)c2c(c1)C(=O)OC2c1c(O)cccc1O` (configuration not stated), “inactive”; as for `CO[C@H]1O[C@H](CO)[C@@H](OC(=O)Nc2ccccc2-c2ccccc2)[C@H](OC(=O)Nc2ccccc2)[C@H]1OC(=O)Nc1ccccc1`, “inactive”. As for `CC(=O)n1cc([C@@H]2C=C(C(=O)N3CCN(Cc4ccc5c(c4)OCO5)CC3)O[C@H](OCc3ccc(CO)cc3)C2)c2ccccc21`, the compound was classed as inactive. As for `Cc1noc(C)c1S(=O)(=O)Nc1ccc2c(c1)C(=O)N([C@@H](C)CO)C[C@@H](C)[C@H](CN(C)C(=O)NC(C)C)OCCCC[C@@H](C)O2`, the entry is “inactive”. Under `Cc1noc(C)c1NC(=O)Nc1ccc2c(c1)C(=O)N([C@@H](C)CO)C[C@H](C)[C@H](CN(C)S(=O)(=O)c1cn(C)cn1)OCCCC[C@@H](C)O2` stands “inactive”; under `C[C@@H]1CN([C@H](C)CO)C(=O)c2cccc(NS(=O)(=O)c3cccs3)c2O[C@@H]1CN(C)C(=O)Nc1cccc2ccccc12`, “inactive”; under `CC(C)NC(=O)Nc1ccc2c(c1)C(=O)N([C@@H](C)CO)C[C@@H](C)[C@H](CN(C)S(=O)(=O)c1ccccc1)OCCCC[C@@H](C)O2`, “inactive”. Take `CC(=O)Nc1ccc(NC(=O)CC2C(=O)Nc3ccccc3N2C(C)=O)cc1` (configuration not stated): the outcome was inactive. Under `COc1ccc2c(c1)C(=O)CC(c1ccccc1)O2` (configuration not stated) stands “inactive”; under `Cc1ccc2[nH]c(C)c(CCNC(=O)Nc3ccc(Cl)cc3)c2c1`, “inactive”; under `C[C@@H]1CN([C@H](C)CO)C(=O)c2cccc(NC(=O)C3CCOCC3)c2O[C@H]1CN(C)S(=O)(=O)c1ccc(Cl)cc1`, “inactive”. Under `COc1ccc(S(=O)(=O)Nc2ccc3c(c2)CC(=O)N([C@H](C)CO)C[C@H](C)[C@H](CN(C)CC2CC2)O3)cc1` stands “inactive”. In the case of `Cc1noc(C)c1S(=O)(=O)N(C)C[C@H]1Oc2c(NC(=O)c3cnccn3)cccc2C(=O)N([C@H](C)CO)C[C@H]1C`, the result was inactive. Under `C/C(=C/CC[C@@H](CO)[C@H]1CC[C@@]2(C)[C@@H]3CC[C@H]4C(C)(C)[C@@H](O[C@@H]5O[C@H](CO)[C@@H](O)[C@H](O)[C@H]5O)C[C@H](O)[C@@]45C[C@@]35CC[C@]12C)CO` stands “inactive”; under `O=C(C1=C[C@@H](c2ccccc2)C[C@@H](OCCCCO)O1)N1CCN(Cc2ccccc2)CC1`, “inactive”; under `C=C1C[C@@H]2COC(=O)[C@]2(Cc2ccc3ccccc3c2)C1`, “inactive”.

In the case of `O=C(OC1OC(CO)C(O)C(O)C1O)c1c(O)cc(O)cc1/C=C/c1ccccc1` (configuration not stated), the compound was classed as inactive. As for `COc1ccc(CN(C)C[C@@H]2Oc3ccc(NC(=O)Nc4ccc(OC)cc4)cc3CC(=O)N([C@H](C)CO)C[C@H]2C)cc1`, the entry is “inactive”. As for `C[C@@H]1CCCCO[C@H](CN(C)C(=O)CCCN(C)C)[C@H](C)CN([C@@H](C)CO)C(=O)c2cc(NS(=O)(=O)c3ccccc3)ccc2O1`, the entry is “inactive”. As for `C[C@@H]1CCCCO[C@@H](CN(C)C(=O)CCCN(C)C)[C@@H](C)CN([C@H](C)CO)C(=O)c2cc(NC(=O)CCCN(C)C)ccc2O1`, the entry is “inactive”; as for `CNC[C@H]1Oc2ccc(NC(=O)CCC(F)(F)F)cc2C(=O)N([C@@H](C)CO)C[C@H]1C`, “inactive”. `CCCCCc1ccc(/C=C/C(=O)Nc2ccccc2C(=O)O)cc1`: the outcome was inactive. As for `CC(Sc1nc2ccccc2[nH]1)c1nc2ccccc2[nH]1` (configuration not stated), the entry is “inactive”; as for `C[C@H]1CCCCO[C@H](CN(C)C)[C@@H](C)CN([C@@H](C)CO)C(=O)c2cc(NC(=O)CCCN(C)C)ccc2O1`, “inactive”; as for `COC(=O)CSc1nnc(-c2ccc(Cl)cc2)n1-c1ccc(Br)cc1`, “inactive”. In the case of `C[C@@H]1CN([C@H](C)CO)C(=O)Cc2cc(NC(=O)C3CC3)ccc2O[C@H]1CN(C)Cc1ccc(Cl)c(Cl)c1`, the call was inactive. Under `COc1ccc(NC(=O)CN(C)S(=O)(=O)c2ccccc2)cc1OC` stands “inactive”; under `C#CCN1C(Cc2ccccc2)C(=O)O[C@H](C2CCCCC2)[C@@H]1/C=C/C1CC1` (some centres not stated), “inactive”; under `C[C@@H]1CN([C@H](C)CO)C(=O)Cc2cc(N(C)C)ccc2O[C@@H]1CN(C)Cc1ccccc1`, “inactive”. Under `C[C@H]1CN([C@@H](C)CO)C(=O)c2cccc(NC(=O)C3CCOCC3)c2O[C@@H]1CN(C)C` stands “inactive”; under `CC1(C)CC(=O)c2ccc(O)cc2O1`, “inactive”.

On to `C[C@@H]1CN([C@@H](C)CO)C(=O)CCCn2cc(nn2)CO[C@H]1CN(C)C(=O)Nc1ccc(N2CCCCC2)cc1`, for which the compound was called inactive. As for `Cc1noc(C)c1S(=O)(=O)N(C)C[C@H]1Oc2ccc(NC(=O)Cc3ccccc3)cc2CC(=O)N([C@@H](C)CO)C[C@H]1C`, the entry is “inactive”; as for `COc1ccccc1NC(=O)CNC(=O)c1ccc(C)cc1`, “inactive”; as for `CC(C)NC(=O)Nc1ccc2c(c1)C(=O)N([C@H](C)CO)C[C@H](C)[C@@H](CN(C)C)OCCCC[C@H](C)O2`, “inactive”. As for `CCn1c(SCC(=O)Nc2sc3c(c2C#N)CCCC3)nnc1-c1ccccc1O`, the entry is “inactive”.
